AMA1-RON2 inh = AMA1-RON2 (P. falciparum) interaction inhibition | AlphaScreen AMA1-biotinylated RON2 peptide binding | Potency, µM (series often up to 58.2 µM), for inactives: at the highest dose activity change, negative = inhibition, most hits filed as inhibitors | 360,000 compounds, 0.2% hits;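 note: 0% = vehicle wells and -100% = peptide control; nearly all actives have a fitted effect of over 45% in size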
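AMA1 (3D7) with his tag at 25 nM final met compounds first, then biotinylated RON2 peptide at 25 nM; detection used donor plus acceptor beads, 10 µg/mL apiece, read by AlphaScreen after 30 min at room temperature.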
Pf growth 96h = P. falciparum growth inhibition at 96 hour, primary screen for plastid delayed-death inhibitors; P. falciparum luciferase reporter growth, 96 h; Potency, µM (titrated, usually from 28.7 µM), inactives show top-dose activity change, negative = inhibition, usual class: inhibitors; 320,000 compounds, 6.9% hits; AID 504834; note: % is set by controls: 0 for no effect and ±100 for the full control effect
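Infected RBCs, 2% Hct / 0.05% parasitemia final; luciferase-reporter P. falciparum; cpd 96 h, 37 C, 5% CO2; luciferase detection reagent; luminescence.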
Sm TGR inh = S. mansoni TGR enzyme inhibition; Q962Y6; purified TGR, DTNB reduction, TNB absorbance 405 nm; Potency, µM (top dose mostly 114 µM), inactives show at the top dose activity change, negative = inhibition, actives largely listed as inhibitors; 360,000 compounds, 3% hits; AID 485364; note: % is set by controls: 0 for no effect and ±100 for the full control effect; nearly all actives have a fitted effect of over 60% in size
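Kinetic colorimetric format: TGR-catalysed, NADPH-driven DTNB reduction monitored via TNB absorbance. Enzyme dispensed at 20 nM; compound exposure 15 min at room temperature before reaction start.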
Pf growth 48h = P. falciparum growth inhibition at 48 hours (one generation) | P. falciparum luciferase growth in erythrocytes, 48 h | Potency, µM (doses to about 28.7 µM), inactives show top-dose activity change, negative = inhibition, most hits filed as inhibitors | 310,000 compounds, 5.9% hits; note: % is set by controls: 0 for no effect and ±100 for the full control effect
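Luciferase-expressing P. falciparum in infected erythrocytes (2% hematocrit, 0.1% parasitemia final) in RPMI 1640/0.5% Albumax were exposed to compound for 48 hours at 37 C, 5% CO2; growth read as luminescence.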
NS1 function inh = influenza NS1 inhibition; Potency, µM (series often up to 46.1 µM), for the others: at the highest dose activity, positive = more growth; 270,000 compounds, 0.4% hits; AID 2326; calls by dose curve; note: actives are rising curves; nearly all actives have a fitted effect of over 50% in size
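A cell-based growth assay was used: compounds that relieve NS1-induced slow growth of budding yeast raise OD600. Assay medium was yeast nitrogen base with ammonium sulphate and -URA supplement, pH 6.0, with 2% galactose.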
* = called active by the depositor; ? = inconclusive; · = no result given; [ ] = dose if it differs, or a comment. A selection: hits, their analogues and other compounds. The true share with any hit is near 11%. Unless noted, calls come from the whole dose curve; as a rule, active = well fitted curve in the direction sought with a large enough effect; inconclusive = small, poorly fitted or top-dose-only effect, or another doubt; inactive = no such curve, though single readings can be large; an effect the other way counts as inactive or inconclusive. Potency is the fitted concentration of half-maximal effect.

SMILES	AMA1-RON2 inh	Pf growth 96h	Sm TGR inh	Pf growth 48h	NS1 function inh
COc1cccc(NC(=O)COc2ccc3c(c2)CCC3)c1	-2.5%	0.0%	3.4%	28.1%	·
N#CCSc1ccccc1NC(=O)COC(=O)Cc1c[nH]c2ccccc12	-1.8%	6.57µM*	-10.1%	10.4µM*	·
CCSc1cc(C)nc2c(-c3ccccc3)c(C)nn12	-3.7%	?	5.4%	·	-2.3%
C[C@H]1C(=O)N(c2ccccc2)[C@@H]1c1ccccc1	-7.1%	·	·	·	·
O=S(=O)(c1ccc(OCC(O)CN2CCC(Cc3ccccc3)CC2)cc1)N1CCOCC1 (stereo not given)	-0.5%	?	-10.3%	11.7µM*	-10.1%
CCOC(=O)C1(CCOc2ccccc2)CCN(Cc2ccncc2)CC1	-7.9%	?	28.2µM*	?	-0.9%
S=C(NCCC(c1ccccc1)c1ccccc1)Nc1cccc(Cl)c1	111.4%	-10.2%	-19.5%	-16.5%	-12.6%
COc1cccc(CN(C)C(=O)CN2C(=O)NC(c3ccccc3)(c3ccccc3)C2=O)c1	-8.8%	10.4µM*	-10.6%	10.4µM*	·
CC1(C(=O)NS(=O)(=O)c2cccc(Cl)c2)CCN1C(=O)CCc1cccs1 (stereo not given)	2.3%	·	·	·	·
CC(NC(=O)CSc1nnc(-c2cc3cc(Cl)ccc3o2)n1C)c1ccccc1 (stereo not given)	-6.7%	4.65µM*	5.9%	?	-17.9%
CCN(CC)c1ccc(/C=N/NC(=O)C(O)(c2ccccc2)c2ccccc2)o1	·	?	14.1µM*	?	17.5%
CN1C(=O)c2ccccc2N(C)C1c1ccc(F)cc1 (stereo not given)	20.4%	2.9%	3.5%	?	-7.5%
O=C(N/N=C/c1sc(=O)n(-c2ccccc2)c1Cl)c1ccccc1	25.9%	2.33µM*	?	?	14.8%
COc1ccc(C(C(=O)NCC2CCCO2)N(C(=O)CNC(=O)c2cccs2)c2ccc(C)cc2)cc1OC (stereo not given)	-10.6%	-3.9%	5.8%	10.4µM*	-6.2%
O=C(NCC1CCCCC1)c1[nH]c(C(F)(F)F)nc1-c1ccccc1	33.3%	·	·	·	·
COc1ccc(-c2nnc(C(C)Nc3cccc(C(=O)NC4CC4)c3)o2)cc1 (stereo not given)	-1.8%	·	·	·	·
CN(CC(=O)Nc1cccc(F)c1)CC(=O)N(C)c1c(N)n(Cc2ccccc2)c(=O)[nH]c1=O	28.2%	·	·	·	·
Cc1ccc(S(=O)(=O)c2ncccc2N)cc1	12.9%	-1.5%	-21.8%	-0.8%	7.2%
CC(C)CN(C(=O)Cn1ccccc1=O)C1CCS(=O)(=O)C1 (stereo not given)	-3.6%	1.5%	-2.6%	-12.6%	·
CCC1(C)N([O-])C(C)=C(c2ccccc2)[N+]1=O (stereo not given)	9.0%	0.0928µM*	0.0%	·	-1.7%
COc1ccc(C(Nc2ccccn2)c2c(NC(=O)c3ccco3)sc(C)c2C)cc1OC (stereo not given)	-20.8%	5.22µM*	?	?	-3.1%
COc1ccc(-c2nn(-c3ccccc3)cc2C(=O)NC(=S)N2CCOCC2)cc1OC	89.9%	-11.4%	2.1%	94.9%	·
CC1(C)NC(C(=O)O)Cc2c1[nH]c1ccccc21 (stereo not given)	-1.0%	-1.9%	39.8µM*	30.1%	1.4%
COc1cc(/C=C2\SC(=S)N(CCC(=O)Nc3ccccc3O)C2=O)cc(OC)c1OC	-6.9%	13.1µM*	8.7%	?	21.9%
O=C1CC(NS(=O)(=O)c2cc(F)ccc2F)CN1c1ccc2c(c1)OCCO2 (stereo not given)	-8.6%	5.1%	-7.1%	0.0%	·
SMILES	AMA1-RON2 inh	Pf growth 96h	Sm TGR inh	Pf growth 48h	NS1 function inh
COc1cc(NC(=O)NCCn2nnc3cc(S(=O)(=O)N(C)C)ccc32)cc(OC)c1	·	·	-5.3%	·	·
CCOc1ccc(NC(=O)/C=C\C(=O)N(c2ccc(C(C)C)cc2)C(C(=O)NCc2ccco2)c2ccc(F)cc2)cc1 (stereo not given)	·	·	56.2µM*	·	·
Cc1ccc(-n2nnnc2C(Cl)c2nnnn2-c2ccc(C)cc2)cc1	14.3%	?	25.1µM*	-2.5%	-26.0%
Cc1nnc(SCC(=O)NC2CCCCC2)n1-c1ccccc1	16.3%	·	·	·	·
CC(=O)N1CC2(NC(=O)c3ccccc3N2)c2ccccc21 (stereo not given)	-2.0%	-0.4%	4.4%	6.0%	7.7%
CN(C(=O)C1CC1)C1CCS(=O)(=O)C1 (stereo not given)	1.9%	4.0%	-7.7%	11.1%	·
S=C(NCCN(C1CCCCC1)C1CCCC1)Nc1cccc(Cl)c1	-21.5%	-2.3%	-24.8%	2.94µM*	-3.1%
S=C(NCc1cccs1)Nc1cc(Cl)cc(Cl)c1	27.3%	?	11.2µM*	?	-65.3%
N#CC1(C#N)COC23CCCCC2C1(C#N)C(=N)O3 (stereo not given)	-1.3%	-22.4%	56.2µM*	-22.5%	5.0%
Cc1cc(/C=C2\C(=O)NC(=O)N(c3ccc(Cl)cc3)C2=O)c(C)n1-c1cccc(C(=O)O)c1	-4.6%	?	7.08µM*	-7.3%	4.8%
CCOC(=O)C1(CCOc2ccccc2)CCN(Cc2ccc(-n3cccn3)cc2)CC1	-4.9%	?	3.4%	14.7µM*	2.8%
CC1(C(=O)NS(=O)(=O)c2ccccc2Cl)CCN1C(=O)c1ccccc1 (stereo not given)	-2.9%	·	·	·	·
COc1ccc2c(C=O)cn(C)c2c1	10.4%	?	13.9%	26.1%	5.5%
Cn1nnnc1SCC(=O)c1cccs1	3.1%	31.2%	39.8µM*	4.1%	-12.0%
CCCCn1c2ccccc2c2nnc(SCC(=O)NC3=NN=C(c4ccccc4)CS3)nc21	·	?	2.8%	2.94µM*	4.2%
O=C1Nc2ccccc2C(=O)N2c3ccccc3NC(=O)C12 (stereo not given)	11.1%	·	·	·	·
CCOC(=O)C1CCCN(C(=O)c2ccc(S(=O)(=O)NCc3ccco3)cc2)C1 (stereo not given)	-11.5%	11.7µM*	25.1µM*	?	·
CCN(CC)CCOC(=O)c1ccc(NC(=O)CCCN2C(=O)/C(=C/c3cccs3)SC2=S)cc1	?	?	-3.0%	5.22µM*	9.6%
CCOC(=O)c1cn2nc(Oc3cccc(C(F)(F)F)c3)ccc2n1	-17.6%	3.3%	-0.6%	24.1%	8.5%
COc1ccccc1CCNC(=O)C(=O)NCC(c1cccs1)S(=O)(=O)c1ccccc1 (stereo not given)	·	·	-15.1%	·	·
OC(c1ccc(Cl)c(F)c1)c1ncc(-c2cccc(C(F)(F)F)c2)[nH]1 (stereo not given)	-1.0%	·	·	·	·
Cc1ccc(C(O)c2ncc(-c3ccc4ccccc4c3)[nH]2)c(C)c1 (stereo not given)	-1.6%	·	·	·	·
Cc1cc2oc(=O)cc(CN3CCN(S(=O)(=O)c4cccs4)CC3)c2cc1C	-0.1%[11.6 µM]	7.38µM*	4.9%	?	6.9%
Cn1cnc([N+](=O)[O-])c1S(=O)(=O)c1ccc(Cl)cc1	11.8%	-1.6%	0.1µM*	1.8%	-62.1%

Screening results: PubChem BioAssay, National Center for Advancing Translational Sciences (NCATS)
